From PubChem BioAssay
D1 ag: Allosteric Agonists of the Human D1 Dopamine Receptor: qHTS; D(1A) dopamine receptor (Homo sapiens), P21728; HEK293 T-REx D1 cells, calcium flux, agonist mode; activation, % at 2 µM; 1% of 360,000 active
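Tetracycline-induced HEK293 TREx D1 cells, force-coupled to calcium signalling, were dye-loaded with a no-wash calcium kit. Compound was pin-added after a 10 s baseline. Fluorescence was read kinetically at 1 cycle/s for 180 s, with calcium rises flagged as agonism.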
D1 antagonist: Antagonist of Human D 1 Dopamine Receptor: qHTS. HEK293 TREx D1 cells, calcium flux, dopamine EC80; stronger effect = lower value. activity change, negative = inhibition, % at 10 µM. 3.2% of 360,000 active; in the data active means activity change below about -30%
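Calcium flux readout: force-coupled, inducible Hek293 Trex D1 line, cells induced overnight at 30 C with tetracycline, dye-loaded 30–90 min at RT. Antagonism scored against EC80 dopamine challenge given 180 s after compound.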
D1 PAM: Potentiators of Human D1 Dopamine Receptor: qHTS; D(1A) dopamine receptor (Homo sapiens), P21728; HEK293 TREx D1 cells, calcium flux, dopamine EC20 potentiation; potentiation, % at 10 µM; 0.036% of 360,000 active; in the data active means potentiation above about 30%
TRHR ag: qHTS for Small Molecule Agonists and Allosteric Enhancers of Human TRH Receptor: Primary Screen for Agonists; Thyrotropin-releasing hormone receptor (Homo sapiens), P34981; TRHR cells, calcium flux fluo-8, FDSS agonist mode; activation, % at 2 µM; 0.18% of 360,000 active
Target sequence (P34981 whole entry, looked up): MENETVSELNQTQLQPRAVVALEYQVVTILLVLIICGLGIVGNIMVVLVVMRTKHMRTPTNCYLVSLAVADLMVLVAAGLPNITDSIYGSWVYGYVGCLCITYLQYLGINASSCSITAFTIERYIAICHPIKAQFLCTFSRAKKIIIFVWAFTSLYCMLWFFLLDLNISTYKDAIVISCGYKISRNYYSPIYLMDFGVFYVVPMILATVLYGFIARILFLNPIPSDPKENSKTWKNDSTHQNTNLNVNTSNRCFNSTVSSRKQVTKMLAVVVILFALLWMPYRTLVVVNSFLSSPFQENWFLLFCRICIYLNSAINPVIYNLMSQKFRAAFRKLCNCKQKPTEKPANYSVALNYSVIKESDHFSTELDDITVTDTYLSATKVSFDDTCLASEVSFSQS
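TRHR-expressing cells loaded with fluo-8 calcium dye; 23 nL library compound pin-transferred, kinetic FDSS fluorescence (Ex 480/Em 530) recorded about 180 s for agonist-induced calcium release, before a 10 nM TRH EC20 addition for potentiator mode.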
TRHR PAM: qHTS for Small Molecule Agonists and Allosteric Enhancers of Human TRH Receptor: Primary Screen for Enhancers; TRHR cells, fluo-8 calcium fluorescence, EC20 TRH enhancement; Thyrotropin-releasing hormone receptor (Homo sapiens), P34981; enhancement, % at 2 µM; 0.66% of 360,000 active; in the data active means enhancement above about 30%
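Enhancer read-out: after compound pinning and an initial kinetic agonist-mode read, an EC20 of TRH (10 nM final) was injected and fluo-8 calcium signal (Ex 480/Em 530) followed at 1 s/cycle for 100 cycles in TRHR-expressing cells.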
Numbers stand for hits; 0 = inactive; - = no result shown. Shown are actives, neighbours in structure and some others; about 4.6% of the full set was active somewhere. Unless noted, no stated cut-off is given here; in the data, active means activation above about 30%; inactive means the rest.

SMILES	D1 ag	D1 antagonist	D1 PAM	TRHR ag	TRHR PAM
Cc1nccn1CC(=O)O	0	0	0	0	0
CC(C)OCCCNC(=O)C(=O)Nc1ccc2nc3n(c(=O)c2c1)CCCCC3	0	0	0	0	0
Cc1csc(NC(=O)c2ccc(COc3ccccc3)o2)n1	0	-35	0	0	30
OCC1(CCCc2ccccc2)CCN(Cc2cc(F)ccc2F)CC1	0	0	0	0	0
Cc1ccc(OCCC(=O)Nc2ccc3c(c2)OCO3)cc1	0	0	0	0	0
O=C(O/N=C(/c1ccccc1)c1ccncc1)c1cccc(F)c1	0	-59.4	0	0	0
COc1ccc(N(CC(=O)NCCc2ccccc2)S(=O)(=O)c2ccc(OC)c(OC)c2)cc1	0	0	0	0	0
CCC(=O)N1c2ccc(S(=O)(=O)CCC(=O)NCc3ccc(OC)cc3)cc2CC1C (configuration not stated)	0	0	0	0	0
COc1ccc(-n2ncc(C(=O)Nc3ccc4c(c3)OCO4)c2C2CCN(C(=O)OC(C)(C)C)CC2)cc1	0	0	0	0	0
CN(C)/N=C/c1ccc(Sc2ccccc2[N+](=O)[O-])o1	0	-33	0	0	0
COc1ccccc1NC(=O)CSc1oc(-c2ccccc2)nc1S(=O)(=O)c1ccccc1	0	0	0	0	0
CCOC(=O)c1c(S(=O)(=O)N2CCCC(C(=O)Nc3cccc(C#N)c3)C2)c(C)n(C)c1C (configuration not stated)	0	0	0	0	0
COc1ccccc1CNC(=O)CCn1c(=O)c2ccccc2n(CC(=O)Nc2ccc(C)cc2)c1=O	0	0	0	0	0
Cc1cc(C(=O)NCc2ccccc2Cl)c2c(C)nn(-c3cccc(F)c3)c2n1	0	0	0	0	0
CCSc1nnc2c(n1)OC(c1ccc(OC)c(OC)c1)N(C(C)=O)c1ccccc1-2 (configuration not stated)	0	-30.3	0	0	0
Nc1c(C(=O)Nc2cccc(Cl)c2)sc2nc3c(cc12)CN(Cc1ccccc1)CC3	0	0	0	0	33
CCCOc1cccc(C(=O)N(Cc2sccc2C)C2CCS(=O)(=O)C2)c1 (configuration not stated)	0	0	0	0	0
COc1ccc(OCc2nc3ccc(S(=O)(=O)Nc4ccccc4Cl)cc3[nH]2)cc1	0	-57.2	0	0	0
CC(C)Oc1ccc(CNC(=O)c2ccc(CS(=O)c3cccc(Cl)c3)o2)cc1 (configuration not stated)	0	0	0	0	0
Cc1ccc(C(=O)Nc2ccc(S(=O)(=O)N3CCOCC3)cc2)cc1	0	0	0	0	0
Cc1ccccc1NCC(=O)N/N=C/c1ccc([N+](=O)[O-])cc1	0	-43	0	0	0
O=C(Nc1ccccc1)Nc1ccccc1	0	-32.6	0	0	0
CCCCOc1ccc(Cn2c(=O)oc3ccc(C)cc32)cc1	0	-79	0	0	0
COc1ccc(NC(=O)CCc2c(C)nc3c(c2C)c(=O)n(C)c(=O)n3C)cc1OC	0	0	0	0	0
COc1ccccc1OC1OC2COC(c3ccco3)OC2C(O)C1NC(C)=O (configuration not stated)	0	0	0	0	0
SMILES	D1 ag	D1 antagonist	D1 PAM	TRHR ag	TRHR PAM
COc1ccc(-c2cc(C(=O)NCCc3ccc(OC)c(OC)c3)c3ccccc3n2)cc1	0	0	0	0	0
COc1ccccc1NS(=O)(=O)c1c(C)[nH]c(C)c1C(=O)N1CCCC1	0	0	0	0	0
O=C(CNC(=O)c1ccc(Cl)cc1Cl)NCCCn1ccnc1	0	0	0	0	31
CC(C)CNS(=O)(=O)c1ccc(CCC(=O)N2CCN(c3ccc(F)cc3)CC2)cc1	0	-32	0	0	0
S=C(NC1CCCC1)N1CCN(C/C=C/c2ccccc2)CC1	0	-36	0	0	0
CCOC(=O)c1sc(=S)n(C)c1N	0	-33	0	0	0
Cc1ccc(-n2ncc3c(Nc4cccc(C)c4C)ncnc32)cc1	0	-32	0	0	0
CCOc1ccccc1CNC(=O)c1cc2oc3ccccc3c2n1CC	0	-42.8	0	0	0
O=C(Nc1cccnc1)c1ccc(F)cc1	0	0	0	0	0
CCCc1cc(N2CCN(c3ccccc3)CC2)n2cnnc2n1	0	0	0	0	0
CC(C)c1ccc(NC(=O)c2cc3sc(Cl)cc3n2C)cc1	0	0	0	0	0
COc1ccc(C[C@H]2CN3C(=NC[C@@H]3Cc3ccc(O)cc3)N2C[C@H](C)NC(=O)c2ccc(C)c(Br)c2)cc1	0	-42	0	0	0
COc1cc(/C=C(\C#N)C(=O)c2ccc(O)c(O)c2)cc(I)c1O	38	0	0	0	0
S=c1[nH]nc(-c2ccccc2Cl)n1/N=C/C=C/c1ccco1	0	-36	0	0	0
COc1ccccc1C1c2c(-c3ccc(Cl)cc3)n[nH]c2C(=O)N1c1ccc(C)cc1 (configuration not stated)	0	0	0	0	0
Cc1oc(-c2ccccc2F)nc1CS(=O)CC(=O)NC1CCCC1 (configuration not stated)	0	0	0	0	0
Cc1c(C#N)c(=O)c(-[n+]2ccccc2)c([S-])n1-c1ccc(Cl)cc1	0	0	0	0	32.5
COc1ccc(CCN2C(=O)N(c3ccc(F)cc3)C(=O)C2CC(=O)Nc2ccccc2)cc1 (configuration not stated)	0	0	0	0	0
CCCn1c(-c2nonc2N)nc2ccccc21	0	-61.9	0	0	0
Cc1ccc(NS(=O)(=O)c2ccc3c(c2)[C@H]2C=CC[C@H]2[C@@H](c2ccc(F)cc2)N3)cc1C	0	0	0	0	0
CCC(=O)N1CCCC(C(=O)c2ccc(-c3ccccc3)cc2)C1 (configuration not stated)	0	-30	0	0	0
Cc1cccc(C)c1NC(=S)N1CCOCC1	0	0	0	0	0
CCN1C(=O)/C(=C/C=C2/CCCN2C)OC1=S	30.2	0	0	0	0
COc1ccc(NC(=O)CCN2CCN(c3ccccc3F)CC2)c(OC)c1	0	-36.0	0	0	0
